# PubChem BioAssay AID743279 (National Center for Advancing Translational Sciences (NCATS), 2014)
# Screen size: about 360,000 compounds; about 17,000 (4.7%) were called active. Roughly 5% stayed inconclusive and do not appear here. The sample holds actives, similar compounds and a random draw of the others, so the mix is not that of the screen. No stated cut-off is given here; in the data, active means activity change below about -50%; inconclusive means mostly about -30% to -49%; inactive means weaker than that.
# Test: qHTS for Inhibitors of Inflammasome Signaling: IL-1-beta AlphaLISA Primary Screen
# Conditions: THP-1 LPS/ATP IL-1B secretion, 16 h; at 57.5 µM, hits give low values
# Outline: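 Secreted IL-1B measured by AlphaLISA bead assay after 16 h compound exposure of THP-1 cells; compounds (final up to 57.5 uM) added 1 h before LPS (250 ng/mL) and ATP (1.25 mM) stimulation; lower signal means less secretion.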
# On the % scale 0 is the no-effect control and ±100 the full control effect.
row,Structure (SMILES),activity change
1,COc1ccc(CC(=O)NC(C)c2ccc(Cl)c(Cl)c2)cc1S(=O)(=O)N1CCOCC1 (stereo not given),-9.07% (inactive)
2,COc1ccc(CC(=O)NCc2nnc(SCC(=O)Nc3ncc(C)s3)n2C)cc1,15.7% (inactive)
3,OC(c1cc(Cl)cc(Cl)c1)c1ncc(-c2ccccc2C(F)(F)F)[nH]1 (stereo not given),-7.73% (inactive)
4,O=C(Nc1ccc(OC(F)(F)F)cc1)c1ccc2c(c1)no[n+]2[O-],-96.1% (active)
5,O=C(COC(=O)c1ccc[nH]c1=O)Nc1ccc2c(c1)OC(F)(F)O2,23.1% (inactive)
6,Cc1cccc(-c2noc(-c3ccc(F)cc3)n2)c1,19.9% (inactive)
7,Cc1ccccc1N1CCN(Cc2nc(Cc3ccccc3F)no2)CC1,15.1% (inactive)
8,CCc1ccc2c(c1)cc(CN(C(=S)Nc1ccccc1Cl)C1CC1)c1nnnn12,14.3% (inactive)
9,O=C(CN1CCN(C(=O)c2ccco2)CC1)Nc1ccc2c(c1)OCO2,21.4% (inactive)
10,COc1ccccc1-n1cnc2cc(NS(=O)(=O)c3ccccc3)ccc21,-2.81% (inactive)
11,Cc1cc([N+](=O)[O-])c(=O)[nH]c1C,26.9% (inactive)
12,COc1cc(OC)c(C(=O)NNC(=O)c2ccccc2-n2cccc2)cc1OC,3.76% (inactive)
13,C[C@H]1CN([C@@H](C)CO)C(=O)CCCn2nncc2CO[C@@H]1CN(C)S(=O)(=O)c1cccc(C#N)c1,22.7% (inactive)
14,N#C/C=C(/c1ccc(F)cc1)N1CCOCC1,11.5% (inactive)
15,CCOc1ccc(OCc2ccc(C(=O)N(C)c3ccccc3)o2)cc1,-7.29% (inactive)
16,CC(C)CCN1C(=O)c2ccc(C(=O)Nc3cccc(S(N)(=O)=O)c3)cc2C1=O,-61% (active)
17,COc1ccc(NC(=O)CN2C(=O)NC(C)(c3ccccc3)C2=O)cn1 (stereo not given),12.7% (inactive)
18,O=C(C[C@H]1C[C@@H]2c3cc(NC(=O)C4CCC4)ccc3O[C@@H]2[C@H](CO)O1)NC1CCCCC1,13% (inactive)
19,CC12CCC(=O)N1C(C(=O)NCCN1C(=O)S/C(=C\c3ccccc3F)C1=O)CS2 (stereo not given),-53.4% (active)
20,CCn1c(/C=C/c2ccc([N+](=O)[O-])o2)nc2ccccc2c1=O,-95.2% (active)
21,O=C(Nc1ccc(C(=O)O)cc1)/C(=C/c1ccc([N+](=O)[O-])cc1)NC(=O)c1ccccc1,-62.1% (active)
22,Cc1cc(Br)cn2c(Cc3ccccc3C(F)(F)F)c(C3CCCCC3)nc12,1.07% (inactive)
23,Cc1ccc(S(=O)(=O)CCC(=O)OCC(=O)N(C)Cc2ccccc2)cc1,8.91% (inactive)
24,NC(=O)c1ccc(N2CCCC2)nc1,5.48% (inactive)
25,COc1ccc(C(=O)Nc2cccc(/C=C(/CCC(=O)O)c3nc4ccccc4s3)c2)cc1,51.8% (inactive)
